This is an account of results in PubChem BioAssay (NCI).

Compounds without any hit were thinned out: in the full panel of roughly 83,000, 20% have a hit.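 Values shown are percent growth following 48 h exposure of cells in 96-well plates to a single concentration of compound; below 10 was considered active.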 Active and inactive are the calls of the source.

The test system of this assay is PC-3 prostate. The assay is described as follows: NCI-60 one-dose screen, 48 h (100 = growth as untreated, 0 = no growth, -100 = all killed). Conditions: 10 µM unless noted. The procedure:
Growth inhibition of the PC-3 human tumor cell line is measured as a screen for anti-cancer activity. Cells are grown in 96 well plates and exposed to the test compound for 48 hours. Compounds are tested at a single concentration, which is 10^-5 M for most compounds. The reported endpoint is percent growth (GI% or GIPRCNT), where numbers from 0 - 100% represent growth inhibition, and numbers from -100% - 0 represent cell death. For example, a value of 40 represents 60% growth inhibition. A value of 0 means no net growth occurred over the course of the experiment. A value of -40 indicates 40% of cells at the beginning of the experiment died by the end of the experiment. A value of -100 means all cells are dead at the end of the experiment.
NCI-60 Human Tumor Cell Lines Screen was performed using the standard one-dose NCI protocol, which is described in more detail at https://dtp.cancer.gov/discovery_development/nci-60/default.htm.
Compounds with GIPRCNT values below 10 were considered active. Activity score was based on GIPRCNT using the following formula: […]
Score is 0 for GIPRCNT values of 100 or above, 50 for GIPRCNT values of 0, and 100 for GIPRCNT values of -100.
As to `COc1cc(C(=O)N2CCN(c3ccccc3)CC2)c2ccccc2n1`, the growth is 35.5% (inactive).
Regarding `CCCCCCCCCCCCCCCCCCSC(=N)N`, the growth was 65% (inactive).
For `Nc1ncnc2c1ncn2C1OC(CO)C2OC21` (stereo not given) the value was 95.8% (inactive).
In the case of `O=S(Cc1ccccc1)/C(=C/NC(=S)Nc1cc(Cl)ccc1Cl)c1ccccc1` (stereo not given), the growth was 94.1% (inactive).
Take `O=C(O)c1cccc(-n2ncc(Cl)c(Cl)c2=O)c1`: the growth is 88.7% (inactive).
For `COc1ccc(NNS(=O)(=O)O)cc1`, the growth was 86.1% (inactive).
Turning to `O=C1NC(=O)/C(=C\c2ccncc2)N1`, the growth is 96.3% (inactive).
In the case of `Cc1ccccc1NC(=O)Oc1ccc(Cl)cc1C(=O)c1ccccc1`, the growth is 95.2% (inactive).
Then `Oc1ccc2ccccc2c1CN1CCOCC1`, with 99.9% (inactive); and `C#CC(O)c1ccccc1` (stereo not given), with 97.3% (inactive); and `O=[N+]([O-])c1ccc2[nH]c(=S)n(/C=C(/c3ccc(Cl)cc3Cl)S(=O)(=O)Cc3ccc(Cl)cc3Cl)c2c1`, with 94.7% (inactive).
For `Cc1cc(Cl)cc(Cc2cc(Cl)cc(C)c2O)c1O` the value was -7.63% (active); for `C=COC(=O)CCOCC(CC)CCCC` (stereo not given), 98.2% (inactive).
For `N#Cc1ccc(OC(=O)Nc2cc(Cl)cc(Cl)c2)cc1` the value was -9.43% [100 µM] (active); for `CC(=O)CSc1ncnc2nc[nH]c12`, 92.5% (inactive); for `OC(CCN1CCCCC1)(c1ccccc1)c1ccccc1`, 96% (inactive).
On to `CN1CCN(C(=S)S)CC1`, for which the growth is 98.4% (inactive).
For `CN(C)Cc1ccccn1`, the growth was 90.3% (inactive).
For `Nc1cc2c(cc1Cl)C(=O)c1ccccc1C2=O` the value was 72.5% (inactive); for `C=C1CC2(OC1=O)C(=O)N(C)c1ccc(I)cc12` (stereo not given), -76.6% (active).
Turning to `O=c1cc(C(F)(F)F)[nH]c(=S)[nH]1`, the growth was 116% (inactive).
In the case of `Cc1ccc(S(=O)(=O)Oc2ccc3sc4c(CO)ccc(NCCN(C)C)c4c(=O)c3c2)cc1`, the growth is -86.8% [100 µM] (active).
Then `C1C[S+]2CC[S+]1CC2`, with 101% (inactive); and `CCN(Cc1ccc(Cl)c(Cl)c1)c1ccc2nc(N)nc(N)c2c1C`, with -62.2% (active).
Then `CC(=O)C[n+]1ccc(C)cc1Sc1ccccc1C`, with 91.8% (inactive); and `Cc1cc(Nc2ccc3c(c2)OCO3)c2cc3c(cc2n1)OCO3`, with 10.6% (inactive); and `CC(=O)Nc1ccc(/C=C2\SC(=S)N(/C=C(\C(C)=O)C(N)=O)C2=O)cc1`, with 78.5% (inactive).
With `COC(CCCl)c1ccc(Cl)cc1` (stereo not given), the growth was 108% (inactive).
In the case of `C=CCOc1ccc(Cl)cc1Cl`, the growth is 88.2% (inactive).
Then `CC(CC(CCC(=O)O)(c1ccccc1)c1ccccc1)N(C)C` (stereo not given), with 103% (inactive); and `ClCC(Cl)C1CCC(Cl)C(Cl)C1` (stereo not given), with 102% (inactive); and `COCC(N)=O`, with 94.6% (inactive).
`CC1(C)CC(=O)C=C(N)C1`: the growth was 93% (inactive).
For `CC(=O)N(C)N=Nc1ccc(C)cc1`, the growth was 97.7% (inactive).
For the molecule `O=C(Nc1ccccc1)c1ccco1`, the growth is 100% (inactive).
For `Cn1/c(=N\N=C\c2ccccc2OCCO)sc2ccccc21`, the growth was 76.5% (inactive).
For `O=Cc1ccc(O)c(O)c1` the value was 82.9% (inactive).
As for `CC(C)N(CCCC#N)C(C)C`, the growth is 86.7% (inactive).
For `Cc1c(-c2ccc(C3CCCCC3)cc2)nc2ccc(F)cc2c1C(=O)O` the value was 44.9% (inactive); for `C[n+]1c(/C=C\C=C\N2CCCCC2)sc2ccccc21`, 2.78% (active).
